High-throughput results as filed in PubChem.
Compounds with a hit are over-represented: about 2.4% of the library has one in this group of screens.
D2 PAM-1: positive allosteric modulators of human D2 dopamine receptor; P14416; HEK293 T-REx D2, calcium flux, EC20 dopamine potentiation; potentiation, % at 10 µM; 0.34% of 340,000 active; AID 485347;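 active = potentiation over 3 SD above the plate norm, cut at about 30% in these data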
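Potentiation of an EC20 dopamine calcium response is measured in a force-coupled, tetracycline-inducible Hek293 Trex D2 line. Compound-only kinetic reads over 180 s flag agonists before dopamine addition.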
D2 antag: antagonizes the human D2 dopamine receptor; HEK293 TREx D2 cells, calcium flux, dopamine EC80; 2% of 340,000 active; P14416; inhibition, % at 10 µM; in the data active = inhibition above about 30%; inactive = below that, where a call was filed
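Calcium mobilization kinetics were recorded at 1 s intervals in tetracycline-induced HEK293 T-REx D2 cells, first for 180 s after compound addition and then 180 s after EC80 dopamine.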
D2 ag-1: activates the human D2 dopamine receptor; activation, % at 2 µM; HEK293 T-REx D2 cells, calcium flux agonist mode; 0.53% of 340,000 active;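 active = activation over 3 SD above normal in the single-dose calcium agonist read, cut at about 30% in these data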
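Agonism scored from kinetic calcium signal (1 read/sec, 180 s) following compound pin transfer, after a 10 s baseline. Cells: HEK293 Trex line expressing inducible D2 receptor coupled to calcium, dye-loaded after overnight culture at 30 C.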
D2 ag-2: activates the human D2 dopamine receptor; 0.084% of 360,000 active; P14416; DiscoveRx PathHunter D2 beta-arrestin, luminescence, 90 min; 100% = 57 uM dopamine signal; AID 624465; activation, % (concentration not given with the values); in the data active = activation above about 40%; inconclusive = between about 15% and that limit
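Agonist mode: compounds alone added to overnight-plated D2 PathHunter cells for 90 min at 37 C, with 57 uM final dopamine (EC100) defining full response. Beta-arrestin recruitment detected by chemiluminescent reagent, read after 1 h at ambient temperature.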
D2 PAM-2: human D2 receptor positive allosteric modulation | 0.23% of 360,000 active | DiscoveRx D2 beta-arrestin cells, luminescence, 90 min; 100% = 57 uM dopamine signal | potentiation, % (no concentration beside the values) | P14416; in the data active = potentiation above about 50%; inconclusive = mostly about 30% to 49%
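D2 cells co-treated with compound plus 50 nM dopamine (EC20) for 90 min at 37 deg C to detect potentiation. Beta-arrestin recruitment was read as enzyme-fragment luminescence after 1 h at ambient temperature. Full response was set by 57 uM dopamine.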
D3 arrestin ag: activates human D3 dopamine receptor beta-arrestin recruitment. Potency, µM (series often up to 76.9 µM), hits mostly activators. DiscoveRx D3 beta-arrestin cells, luminescence, 90 min. 4% of 2,300 active. shares compounds with D2 ag-1; note: nearly all actives have a fitted effect of over 70% in size
Target sequence (P35462 whole entry, looked up): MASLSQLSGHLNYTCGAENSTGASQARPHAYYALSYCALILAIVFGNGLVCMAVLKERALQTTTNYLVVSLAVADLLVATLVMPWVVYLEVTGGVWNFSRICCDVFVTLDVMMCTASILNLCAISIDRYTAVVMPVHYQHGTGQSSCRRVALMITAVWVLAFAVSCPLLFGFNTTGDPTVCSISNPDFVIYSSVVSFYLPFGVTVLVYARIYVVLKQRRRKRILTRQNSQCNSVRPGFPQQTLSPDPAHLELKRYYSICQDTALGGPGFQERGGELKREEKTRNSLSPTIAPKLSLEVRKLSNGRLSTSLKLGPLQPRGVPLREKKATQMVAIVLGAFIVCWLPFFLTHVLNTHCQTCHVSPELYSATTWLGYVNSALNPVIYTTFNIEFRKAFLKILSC
D2 ag-3: activates human D2 dopamine receptor in D3 counterscreen | shares compounds with D2 ag-1 | DiscoveRx PathHunter D2 beta-arrestin, luminescence, 90 min; response scale: percent relative to full dopamine signal | Potency, µM (doses to about 76.9 µM), usual class: activators | 5.9% of 2,300 active | AID 720507; note: nearly all actives have a fitted effect of over 70% in size
Of the large screens only hits and unclear results are named; the others gave an inactive call (follow-up assays come after a bar, where shown); ! = a repeat was not active. Unless noted, calls come from the whole dose curve; as a rule, active = well fitted activation curve with a large enough effect; inconclusive = small, poorly fitted or top-dose-only effect; inactive = flat fitted curve, though single readings scatter.

c1ccc(N2CCN(C3CC4CCC3C4)CC2)cc1 (stereo unspecified)	D2 antag 87, D2 ag-1 54 | D3 arrestin ag inactive | D2 ag-3 inactive
COc1ccc(/C=N/Nc2nnc(-c3ccccc3)c(=O)[nH]2)cc1	D2 ag-1 60 | D3 arrestin ag inactive | D2 ag-3 inactive
Cc1oc(-c2cccc(Cl)c2)nc1CN1CCC(C(=O)NCCCN2CC(C)CC(C)C2)CC1 (stereo unspecified)	D2 ag-1 34.8 | D3 arrestin ag inactive | D2 ag-3 inactive
CCCS(=O)(=O)N1CCCC(C(=O)NCCCN2CCN(c3cccc(Cl)c3)CC2)C1 (stereo unspecified)	D2 antag 51, D2 ag-1 48 | D3 arrestin ag inconclusive | D2 ag-3 inactive
Cc1cc(=O)oc2cc(OCC(O)CN3CCN(c4ccccc4)CC3)ccc12 (stereo unspecified)	D2 antag 72, D2 ag-1 90, D2 ag-2 52 | D3 arrestin ag inactive | D2 ag-3 inconclusive
CC1COc2ccccc2N1C(=O)c1ccccc1Cl (stereo unspecified)	D2 ag-1 40.7, D2 ag-2 inconclusive | D3 arrestin ag inactive | D2 ag-3 inactive
Cc1ccc(/C=N/NC(=O)CNC(=O)c2cccc([N+](=O)[O-])c2C)o1	D2 PAM-1 38
CNc1nc(N)c([N+](=O)[O-])c(Nc2cccc(F)c2)n1	none | D3 arrestin ag inactive | D2 ag-3 inactive
CCc1nc2ccc(C(=O)NCCCN3CCN(c4ccccc4F)CC3)cc2nc1CC	D2 antag 88 | D3 arrestin ag inactive | D2 ag-3 inactive
Cc1ccc(/C(N)=N/OC(=O)c2ccc3c(c2)OCO3)cc1	none
CC1(C)CC(O)(CNCc2ccc3c(c2)OCO3)CCO1 (stereo unspecified)	D2 antag 88, D2 ag-1 70, D2 ag-2 inconclusive | D3 arrestin ag inactive | D2 ag-3 inconclusive
CCn1cc(C(=O)NCCc2ccc(OC)c(OC)c2)c(=O)c2cc(S(=O)(=O)N3CCOCC3)ccc21	none
O=C(NCc1cccs1)c1ccc(Cn2c(SCc3ccccc3)nc3cccnc32)cc1	none (no result: D2 antag, D2 ag-2, D2 PAM-2)
Cc1ccc(C(O)CSc2nnc(-c3ccc4ccccc4c3)n2C)cc1 (stereo unspecified)	none
CS(=O)(=O)N(CCCC(=O)N1CCCCCC1)c1cccc(Cl)c1	none | D3 arrestin ag inactive | D2 ag-3 inactive
COc1ccc(CCNC(=O)c2cc(C)nc3c2c(C)nn3-c2ccc(C)cc2)cc1OC	none (no result: D2 antag, D2 ag-2, D2 PAM-2)
COc1ccccc1CNS(=O)(=O)c1cc2c3c(c1)CCN3C(=O)CC2	D2 antag 75, D2 PAM-2 inconclusive | D3 arrestin ag inactive | D2 ag-3 inactive
C[C@@H](CO)NC(=O)[C@H]1O[C@@H](n2cnc3c(N)ncnc32)[C@H](O)[C@@H]1O	none (no result: D2 PAM-1, D2 antag, D2 ag-1)
COc1ccc(OC)c(-n2nnc(-c3nc(-c4ccc5c(c4)OCO5)no3)c2C)c1	none (no result: D2 antag, D2 ag-2, D2 PAM-2)
O=C1C2CC=CCC2C(=O)N1c1ccc(N2CCN(c3ccccn3)CC2)c([N+](=O)[O-])c1 (stereo unspecified)	none | D3 arrestin ag inconclusive | D2 ag-3 inactive
CCCn1ccnc1SCC(=O)Nc1c(C)n(C)n(-c2ccccc2)c1=O	none
COc1ccc(S(=O)(=O)N2CCC(N3CCN(c4ccccc4)CC3)CC2)cc1	D2 antag 61, D2 ag-1 74 (no result: D2 ag-2, D2 PAM-2) | D3 arrestin ag inactive | D2 ag-3 inconclusive
Cc1ccccc1C(=O)OCC(=O)NCC1COc2ccccc2O1 (stereo unspecified)	none
Nc1cc2[nH]c(=O)c3ccccc3c2cc1[N+](=O)[O-]	none (no result: D2 PAM-1, D2 antag, D2 ag-1)
O=C(c1cccs1)N1CCN(Cc2cccnc2)CC1	D2 antag 59, D2 ag-1 60, D2 ag-2 inconclusive | D3 arrestin ag inactive | D2 ag-3 inconclusive
